# Compound activity: PubChem, National Center for Advancing Translational Sciences (NCATS)
# Compounds with a hit are over-represented: about 21% of the library has one in this group of screens.
# IL1B secr inh – blocks inflammasome-driven IL-1 beta release; hit rate 4.7% among 360,000; AID 743279; activity change, % at 57.5 µM; THP-1 LPS/ATP IL-1B secretion, AlphaLISA, 16 h; hits give low values; in the data active = activity change below about -50%; inconclusive = mostly about -30% to -49%; note: % is set by controls: 0 for no effect and ±100 for the full control effect
#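 Secreted IL-1B measured by AlphaLISA bead assay after 16 h compound exposure of THP-1 cells; compounds (final up to 57.5 uM) added 1 h before LPS (250 ng/mL) and ATP (1.25 mM) stimulation; lower signal means less secretion.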
# D3 antag – antagonists of human D3 dopamine receptor; hit rate 2.5% among 360,000; P35462; max response, negative = inhibition, %; D3R cells, DiscoveRx beta-arrestin luminescence, antagonist mode; hits give low values; in the data active = max response below about -50%; inconclusive = no clear call, values can overlap the other calls; note: % is set by controls: 0 for no effect and ±100 for the full control effect
# Target sequence (P35462 whole entry, looked up): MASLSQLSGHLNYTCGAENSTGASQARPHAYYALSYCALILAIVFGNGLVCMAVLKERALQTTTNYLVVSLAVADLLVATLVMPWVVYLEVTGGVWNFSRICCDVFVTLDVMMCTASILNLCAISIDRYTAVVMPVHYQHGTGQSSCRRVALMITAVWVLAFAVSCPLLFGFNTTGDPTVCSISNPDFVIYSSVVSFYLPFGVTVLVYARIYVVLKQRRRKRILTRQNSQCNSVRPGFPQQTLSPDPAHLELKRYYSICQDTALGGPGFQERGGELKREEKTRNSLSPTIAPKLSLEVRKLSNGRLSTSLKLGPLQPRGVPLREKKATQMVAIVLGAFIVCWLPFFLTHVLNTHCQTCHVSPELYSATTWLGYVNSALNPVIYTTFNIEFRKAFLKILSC
#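 Cells expressing the human receptor were seeded at 1500 cells/well, incubated overnight at 37 degrees C in 5% CO2, then exposed to library compounds with dopamine controls for 90 minutes at 37 degrees C before luminescent detection.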
# D3 ag – D3 dopamine receptor (human) agonism | P35462 | D3R DiscoveRx beta-arrestin cells, luminescence, 90 min | max activation, % | hit rate 0.58% among 410,000; in the data active = max activation above about 30%; note: 0% is about no effect
#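 Agonist mode: compounds and dopamine controls were applied to plated cells for 90 min at 37 degrees C after an overnight attachment at 1500 cells/well. Luminescent read-out followed 30 - 60 minutes at room temperature with DiscoveRx detection reagent.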
# TDP1 cell CPT – DT40-hTDP1 cell growth loss with CPT. chicken DT40 Tdp1-/-;hTDP1 cells + 20 nM CPT, ATP luminescence, 48 h. hit rate 12% among 420,000. Potency, µM (titrated, usually from 46.2 µM), without a hit: at the top dose activity change, negative = growth inhibition, usual class: inhibitors; note: potency is the fitted concentration of half-maximal effect; % is set by controls: 0 for no effect and ±100 for the full control effect; nearly all actives have a fitted effect of over 55% in size
#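 Chicken DT40 Tdp1-/- cells stably complemented with human TDP1 were seeded at 400 cells/well in medium containing 20 nM camptothecin, exposed to pin-transferred compounds, and grown at 37 °C for at least 48 hr. Viability was read as ATP luminescence.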
# ClpP mod – qHTS Assay for Activators of ClpP; purified B. subtilis ClpP, FRET peptide cleavage, 20 min; ATP-dependent Clp protease proteolytic subunit (Bacillus subtilis (strain 168)), P80244; hit rate 1.9% among 340,000; Potency, µM (series often up to 57.5 µM), for inactives: at the top dose activity change, negative = active; active = well fitted falling curve with a large enough effect; inconclusive = small, poorly fitted or top-dose-only effect; inactive = no such curve, though single readings can be large or run the other way; note: potency is the fitted concentration of half-maximal effect; the source files actives as falling curves though it sought activators and does not explain the sign; nearly all actives have a fitted effect of over 65% in size
#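 ClpP 10 microg/mL final, pH 8 Tris/KCl buffer with BSA, glycerol, Tween-20; compound pinned in; FRET-FV substrate; RT 20 min; Ex320/Em430; ΔFRET vs ADEP 5.8 microM, DMSO, no enzyme.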
# DT40 TDP1 no CPT – qHTS for Inhibitors of human tyrosyl-DNA phosphodiesterase 1 (TDP1): qHTS in cells in absence of CPT; DT40 Tdp1-/- hTDP1 cells, no CPT, ATP luminescence, 48 h; hit rate 15% among 420,000; Potency, µM (top dose mostly 46.2 µM), without a hit: top-dose activity change, negative = growth inhibition, hits mostly inhibitors; note: potency is the fitted concentration of half-maximal effect; % is set by controls: 0 for no effect and ±100 for the full control effect; nearly all actives have a fitted effect of over 55% in size
#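 DT40 Tdp1-/-;hTDP1 cells, no CPT (DMSO vehicle only), 400 cells/well; compounds pin-transferred; ≥48 hr, 37 °C; CellTiter-Glo 30 min RT dark, luminescence read.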
# * hit, by the source's call; ? = inconclusive; · = not tested or not shown. Unless noted, calls come from the whole dose curve; as a rule, active = well fitted inhibition curve with a large enough effect; inconclusive = small, poorly fitted or top-dose-only effect; inactive = flat fitted curve, though single readings scatter.
SMILES,IL1B secr inh,D3 antag,D3 ag,TDP1 cell CPT,ClpP mod,DT40 TDP1 no CPT
CC(NC1CCCCC1)C(=O)NN=C(c1ccccc1)c1ccccc1 (configuration not stated),-63.3*,10.1,-12.5,?,1.3%,?
CCSc1nc2sc3c(c2c(=O)n1-c1ccc(OC)cc1)CCN(C)C3,-17.2,4.3,5.6,?,·,16.4µM*
Cc1ccc(C)c(-c2csc(NC(=O)C3=COCCO3)n2)c1,-10.4,1.6,-9.6,20.6µM*,·,16.4µM*
CC(=O)Nc1ccc(-c2ccnc3c2CC(C(=O)Nc2cccc(C(F)(F)F)c2)O3)cc1 (configuration not stated),-1.6,0.0,-6.6,23.1µM*,4.8%,-73.4%
Cc1ccc(/C=N\Nc2nc3ccc(Cl)cc3[nH]2)o1,?,2.2,5.8,?,-0.8%,20.6µM*
CC1(C(=O)OCC(=O)NNC(=O)COc2ccc(Cl)cc2)CC1(Cl)Cl (configuration not stated),-2.4,?,2.2,-8.1%,-2.4%,-7.3%
O=C(Nc1cccnc1)c1ccc(Cl)c(S(=O)(=O)N2CCOCC2)c1,50.7,-2.0,11.5,?,·,1.3%
COc1cccc(NC(=O)Nc2cc(-c3cn4cccnc4n3)ccc2OC)c1,·,·,3.2,·,-22.4%,·
COc1cc(/C=C/c2cc[n+](C)cc2)ccc1OCC(=O)Nc1ccc(Cl)c(Cl)c1,-89.0*,-17.8,-12.4,?,·,?
Cc1nc(-c2ccc(F)cc2)c(CC(=O)Nc2ccc(C)c(S(=O)(=O)N3CCOCC3)c2)s1,-15.1,0.9,-0.8,10.3µM*,·,?
Cc1cc(C)n(CCCC(=O)O)n1,-67.2*,0.2,-1.4,2.6%,·,-3.5%
CN(C)c1ccc(-c2nc(Nc3ccncc3)c3ccccc3n2)cc1,·,·,·,9.2µM*,·,5.8µM*
O=c1[nH]c(=O)n(-c2ccc(F)cc2)c2c1C(C(F)(F)F)(C(F)(F)F)N=C(c1ccc(F)cc1)N2,?,8.5,5.9,4.61µM*,-1.7%,3.26µM*
COc1cccc(-c2nnn(CC(=O)N3CCC(C)CC3)n2)c1,-11.3,-2.2,2.7,1.2%,-1.4%,-21.4%
Cc1cccc(NC(=S)NNC(=O)c2cccc([N+](=O)[O-])c2)c1,4.9,-2.9,-8.1,-14.8%,·,-21.7%
CCN(CC)CCOC(=O)c1ccc(NC(=O)C(C)NC(=O)C23CC4CC(CC(C4)C2)C3)cc1 (configuration not stated),4.9,0.0,-9.8,?,-0.8%,?
COc1cccc(/C=C2\SC(=S)N(CCC(=O)NC3C=CS(=O)(=O)C3)C2=O)c1 (configuration not stated),-67.3*,2.8,-15.4,?,0.8%,?
CCn1c(C)nc2cc(-c3nc4n(n3)Cc3ccccc3-4)ccc21,?,-3.5,-0.8,6.51µM*,?,7.31µM*
O=C(N/N=C/c1ccc(-n2ccnc2)cc1)c1cccs1,?,-23.7,-11.6,?,-5.6%,-16.0%
CCCC(=O)NC(c1ccc(N(C)C)cc1)c1ccc2cccnc2c1O (configuration not stated),172.1,-23.6,17.6,0.651µM*,·,0.92µM*
COc1ccc([N+](=O)[O-])cc1C1NN=C(c2ccccc2O)S1 (configuration not stated),31.9,-5.4,-3.7,3.66µM*,-4.3%,3.26µM*
NC(=O)c1ccc(Cc2ncc(C(F)(F)F)cc2Cl)s1,18.8,0.0,-2.2,-1.9%,?,-20.1%
COc1cc(-c2nc(-c3cccc(C)c3)no2)cc(OC)c1OC,-20.1,40.0,58.1*,18.4µM*,-25.3%,23.1µM*
